Measured values from PubChem BioAssay (EPA / NIEHS).
Where “and” joins values, the source holds several entries; their conditions need not be identical. Equal values may be shown once. Where a structure was tested more than once in an assay, its records may differ in their call. Calls of active or inactive are those of the source. Rule for the calls: active = hit-call score of the fitted dose curve at least 0.9, where 1 is the maximum; inactive = score below 0.9.

Legend:
[1] = read-out: TIMP metallopeptidase inhibitor 2 (TIMP2), TIMP2 (gene 7077); assay: BSK_KF3CT_TIMP2: BioMAP Diversity Plus: KF3CT Assay for TIMP metallopeptidase inhibitor 2 (TIMP2) Biomarker Activity (AID 2283071); details: primary human keratinocytes with fibroblasts; actives raise or lower the signal
Outline: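 Co-culture of human primary keratinocytes and foreskin fibroblasts, measured 24 h after chemical dosing. TIMP-2 quantified by ELISA and fitted in both directions relative to DMSO. Cytotoxicity checked in parallel cultures by SRB total-protein staining.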

[2] = read-out: Transforming growth factor beta 1 (TGFb1), TGFB1 (gene 7040); assay: BSK_KF3CT_TGFb1: BioMAP Diversity Plus: KF3CT Assay for Transforming growth factor beta 1 (TGFb1) Biomarker Activity (AID 2283072); details: primary human keratinocytes with fibroblasts; actives raise or lower the signal
Outline: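 Human keratinocyte/foreskin fibroblast co-culture; TGF-b1 measured by ELISA 24 h after dosing, fitted bidirectionally versus DMSO. Cytotoxicity checked in parallel cultures by total protein (SRB staining, 560 nm).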

[3] = read-out: C-C motif chemokine 2 (Homo sapiens) (UniProt P13500); assay: BSK_KF3CT_MCP1: BioMAP Diversity Plus: KF3CT Assay for Monocyte Chemoattractant Protein 1 (MCP1/CCL2) Biomarker Activity (AID 2283073); details: primary human keratinocytes with fibroblasts; actives raise or lower the signal
Outline: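 Keratinocytes and foreskin fibroblasts were co-cultured, dosed with chemical, and sampled 24 h later. MCP-1 was quantified by ELISA, and the endpoint was analyzed with bidirectional fitting using DMSO as negative control.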

[4] = read-out: Matrix Metallopeptidase 9 (MMP9), MMP9 (gene 4318); assay: BSK_KF3CT_MMP9: BioMAP Diversity Plus: KF3CT Assay for Matrix Metallopeptidase 9 (MMP9) Biomarker Activity (AID 2283074); details: primary human keratinocytes with fibroblasts; actives raise or lower the signal;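 for AC50: MMP9 protein level quantified by ELISA in the co-culture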
Outline: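 Keratinocyte plus foreskin fibroblast human primary skin co-culture was dosed with chemical and MMP-9 was quantified by ELISA 24 h later. Bidirectional curve fitting used DMSO as negative control and activity baseline.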

[5] = read-out: urokinase plasminogen activator (uPA), PLAU (gene 5328); assay: BSK_KF3CT_uPA: BioMAP Diversity Plus: KF3CT Assay for urokinase plasminogen activator (uPA) Biomarker Activity (AID 2283075); details: primary human keratinocytes with fibroblasts; actives raise or lower the signal
Outline: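 Human keratinocyte plus foreskin fibroblast primary co-culture exposed to chemical for 24 h. uPA levels were quantified by ELISA, and activity was fitted bidirectionally against a DMSO negative-control baseline.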

[6] = read-out: E-selectin (Homo sapiens) (UniProt P16581); assay: BSK_LPS_Eselectin: BioMAP Diversity Plus: LPS Assay for Eselectin Biomarker Activity (AID 2283077); details: primary human HUVEC with PBMC; actives raise or lower the signal
Outline: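 Signal of E-selectin, detected by ELISA, served as the endpoint; cells were umbilical vein endothelium with PBMC, read 24 h after treatment. DMSO defined baseline, and both increases and decreases were fitted.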

[7] = read-out: Interleukin-8 (IL8), CXCL8 (gene 3576); assay: BSK_LPS_IL8: BioMAP Diversity Plus: LPS Assay for Interleukin-8 (IL8) Biomarker Activity (AID 2283078); details: primary human HUVEC with PBMC; actives raise or lower the signal
Outline: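 Endothelial cells and PBMC from human donors are co-cultured, treated with chemicals and LPS, then assayed for IL-8 by ELISA after 24 h. Parallel SRB staining (0.1% SRB after 10% TCA fixation, 560 nm) flags cytotoxicity.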

[8] = BSK_LPS_SRB: Viability Assessment in the BioMAP Diversity Plus: LPS Assay (AID 2283079); details: primary human HUVEC with PBMC;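 note: total protein by sulforhodamine B absorbance as a cytotoxicity measure; measured one day after compound addition; fitted in both directions against DMSO so loss or gain of signal counts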
Outline: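 Overt cytotoxicity was gauged by sulforhodamine B total-protein staining in a primary human vascular endothelial and mononuclear cell co-culture 24 h post-dosing. Activity was fitted in both directions relative to DMSO.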

[9] = read-out: Interleukin-1 alpha (IL1a), IL1A (gene 3552); assay: BSK_LPS_IL1a: BioMAP Diversity Plus: LPS Assay for Interleukin-1 alpha (IL1a) Biomarker Activity (AID 2283080); details: primary human HUVEC with PBMC; actives raise or lower the signal
Outline: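 Measured: IL-1 alpha via ELISA at 24 h in LPS-activated human umbilical vein endothelium–PBMC co-culture. Baseline: DMSO, bidirectional fitting.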

[10] = read-out: Monocyte Chemoattractant Protein-1 (MCP1), CCL2 (gene 6347); assay: BSK_LPS_MCP1: BioMAP Diversity Plus: LPS Assay for Monocyte Chemoattractant Protein-1 (MCP1) Biomarker Activity (AID 2283081); details: primary human HUVEC with PBMC; actives raise or lower the signal;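 for AC50: secreted MCP-1 protein quantified by ELISA in culture supernatant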
Outline: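 LPS-stimulated HUVEC/PBMC co-culture; chemical, 24 h; MCP-1 by ELISA; bidirectional fit vs DMSO; cytotoxicity via SRB (0.1% stain, 10% TCA fix, 560 nm) in parallel wells.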

[11] = BSK_LPS_PGE2: BioMAP Diversity Plus: LPS Assay for Prostaglandin E2 (PGE2) Biomarker Activity (AID 2283082); details: primary human HUVEC with PBMC; actives raise or lower the signal;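 for AC50: secreted prostaglandin E2 measured by ELISA in LPS-stimulated co-culture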
Outline: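 HUVEC plus human PBMC co-culture stimulated with LPS; secreted PGE2 quantified by ELISA 24 h after chemical dosing. Activity fitted bidirectionally against DMSO baseline; parallel SRB staining (0.1% SRB after 10% TCA fixation, 560 nm) flags overt cytotoxicity.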

[12] = read-out: Macrophage colony-stimulating factor (MCSF), CSF1 (gene 1435); assay: BSK_LPS_MCSF: BioMAP Diversity Plus: LPS Assay for Macrophage colony-stimulating factor (MCSF) Biomarker Activity (AID 2283083); details: primary human HUVEC with PBMC; actives raise or lower the signal
Outline: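 Compound is added to a human vascular primary co-culture of umbilical vein endothelium and blood mononuclear cells. After 24 h, M-CSF is quantified by ELISA. Signal changes are fitted in both directions against DMSO.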

[13] = read-out: Tissue Factor, F3 (gene 2152); assay: BSK_LPS_TissueFactor: BioMAP Diversity Plus: LPS Assay for Tissue Factor Biomarker Activity (AID 2283084); details: primary human HUVEC with PBMC; actives raise or lower the signal
Outline: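 In this co-culture system of umbilical vein endothelium with PBMC, stimulated with LPS, cell-surface CD142 is detected by ELISA at 24 h. Endpoint values derive from bidirectional fitting, DMSO serving as baseline.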

[14] = read-out: Tumor necrosis factor (Homo sapiens) (UniProt P01375); assay: BSK_LPS_TNFa: BioMAP Diversity Plus: LPS Assay for Tumour Necrosis Factor alpha (TNFa) Biomarker Activity (AID 2283085); details: primary human HUVEC with PBMC; actives raise or lower the signal
Outline: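 Human umbilical vein endothelial cells co-cultured with PBMC and stimulated with LPS. TNFa was measured by ELISA 24 h after chemical dosing, fitted bidirectionally relative to DMSO.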

[15] = read-out: Vascular cell adhesion molecule 1 (VCAM1), VCAM1 (gene 7412); assay: BSK_LPS_VCAM1: BioMAP Diversity Plus: LPS Assay for Vascular cell adhesion molecule 1 (VCAM1) Biomarker Activity (AID 2283086); details: primary human HUVEC with PBMC; actives raise or lower the signal
Outline: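 Human umbilical vein endothelial cells co-cultured with PBMC and stimulated with LPS; VCAM-1 measured by ELISA 24 h after dosing. Bidirectional curve fitting against DMSO baseline; cytotoxicity tracked in parallel by SRB total-protein staining.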

[16] = read-out: CD38, CD38 (gene 952); assay: BSK_SAg_CD38: BioMAP Diversity Plus: SAg Assay for CD38 Biomarker Activity (AID 2283087); details: primary human HUVEC with PBMC; actives raise or lower the signal
Outline: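 Human HUVEC plus PBMC co-culture stimulated with superantigen; CD38 measured by ELISA 24 h after chemical dosing. Fluorescence read-out, bidirectional fit against DMSO; cytotoxicity tracked in parallel by SRB and Alamar Blue.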

[17] = read-out: CD40, CD40 (gene 958); assay: BSK_SAg_CD40: BioMAP Diversity Plus: SAg Assay for CD40 Biomarker Activity (AID 2283088); details: primary human HUVEC with PBMC; actives raise or lower the signal
Outline: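 Fluorescence ELISA read-out of CD40 from umbilical vein endothelium plus peripheral blood mononuclear cells, sampled 24 h after dosing. Values come from bidirectional curve fitting with DMSO as baseline.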

[18] = read-out: CD69, CD69 (gene 969); assay: BSK_SAg_CD69: BioMAP Diversity Plus: SAg Assay for CD69 Biomarker Activity (AID 2283089); details: primary human HUVEC with PBMC; actives raise or lower the signal;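 for AC50: cell surface CD69 protein quantified by ELISA with fluorescence detection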
Outline: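 ELISA, fluorescence read-out: CD69 on human umbilical vein endothelial cell + PBMC co-culture, 24 h post-dosing. Gain or loss of signal fitted bidirectionally against DMSO baseline.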

[19] = read-out: Monocyte Chemoattractant Protein-1 (MCP1), CCL2 (gene 6347); assay: BSK_SAg_MCP1: BioMAP Diversity Plus: SAg Assay for Monocyte Chemoattractant Protein-1 (MCP1) Biomarker Activity (AID 2283090); details: primary human HUVEC with PBMC; actives raise or lower the signal
Outline: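 MCP-1 levels in the endothelial–PBMC SAg co-culture were quantified by ELISA at 24 h post-dosing; both increases and decreases versus DMSO scored. Cytotoxicity monitored by SRB total protein in parallel cultures.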

Measured: AC50

E-selectin (Homo sapiens), sequence (P16581 whole entry, looked up): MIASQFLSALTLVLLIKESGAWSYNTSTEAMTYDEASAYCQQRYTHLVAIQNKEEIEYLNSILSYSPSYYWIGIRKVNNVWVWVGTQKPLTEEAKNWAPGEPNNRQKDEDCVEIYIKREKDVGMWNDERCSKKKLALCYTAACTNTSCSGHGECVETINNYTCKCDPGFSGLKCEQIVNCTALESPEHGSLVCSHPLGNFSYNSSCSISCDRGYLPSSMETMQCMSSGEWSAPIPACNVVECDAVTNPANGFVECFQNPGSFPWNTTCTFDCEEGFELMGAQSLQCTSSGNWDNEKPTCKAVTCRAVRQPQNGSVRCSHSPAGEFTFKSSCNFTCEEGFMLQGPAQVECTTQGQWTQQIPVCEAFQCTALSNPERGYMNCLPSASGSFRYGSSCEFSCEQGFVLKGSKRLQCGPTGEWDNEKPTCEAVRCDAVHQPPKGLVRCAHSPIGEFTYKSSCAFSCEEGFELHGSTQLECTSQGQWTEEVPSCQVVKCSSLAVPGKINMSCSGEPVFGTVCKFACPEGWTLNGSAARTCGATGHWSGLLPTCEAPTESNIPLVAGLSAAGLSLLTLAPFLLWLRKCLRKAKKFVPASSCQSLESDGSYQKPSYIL
Tumor necrosis factor (Homo sapiens), sequence (P01375 whole entry, looked up): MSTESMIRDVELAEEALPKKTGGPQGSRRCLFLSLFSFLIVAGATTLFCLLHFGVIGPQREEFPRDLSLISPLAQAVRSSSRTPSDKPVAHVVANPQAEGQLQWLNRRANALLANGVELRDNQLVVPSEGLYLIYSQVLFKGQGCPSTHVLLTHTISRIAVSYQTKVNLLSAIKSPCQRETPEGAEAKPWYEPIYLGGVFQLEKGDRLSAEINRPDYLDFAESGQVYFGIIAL

CC(=O)OCC=C(C)CCC=C(C)CCC=C(C)C
inactive: [1] | [2] | [3] | [4] | [5] | [6] | [7] | [8] | [9] | [10] | [11] | [12] | [13] | [14] | [15] | [16] | [17] | [18] | [19]

O=C1OC2(c3ccc(O)cc3Oc3cc(O)ccc32)c2ccccc21
inactive: [1] | [2] | [3] | [4] | [5] | [6] | [7] | [8] | [9] | [10] | [11] | [12] | [13] | [14] | [15] | [16] | [17] | [18] | [19]

Nc1ccc(N)c([N+](=O)[O-])c1
active: [15] 5.09 µM | [18] 8.69 µM
inactive: [1] | [2] | [3] | [4] | [5] | [6] | [7] | [8] | [9] | [10] | [11] | [12] | [13] | [14] | [16] | [17] | [19]

O=C(O)C(F)(F)C(F)(F)C(F)(F)C(F)(F)C(F)(F)C(F)(F)C(F)(F)C(F)F
inactive: [1] | [3] | [4] | [5] | [6] | [8] | [9] | [10] | [11] | [12] | [13] | [14] | [15] | [16] | [17] | [18] | [19]
active: [7] 8.81 µM and 17.9 µM

CC1=CC(C)C(C=O)C(C)C1 (centres undefined) (tested in a mixture with another compound)
inactive: [1] | [2] | [3] | [4] | [5] | [6] | [7] | [8] | [9] | [10] | [11] | [12] | [13] | [14] | [15] | [16] | [17] | [18] | [19]

CCCO[Si](OCCC)(OCCC)OCCC
active: [7] 3.97 µM
inactive: [1] | [3] | [4] | [5] | [6] | [7] | [8] | [9] | [10] | [11] | [12] | [13] | [14] | [15] | [16] | [17] | [18] | [19]

CCCCCCCCCC(=O)OCC
inactive: [1] | [4] | [5] | [6] | [7] | [8] | [9] | [10] | [11] | [12] | [13] | [14] | [15] | [16] | [17] | [18] | [19]
active: [2] 32.2 µM | [3] 13.3 µM

CCCCN(CCO)CCO
inactive: [1] | [3] | [4] | [5] | [6] | [7] | [8] | [9] | [10] | [11] | [12] | [13] | [14] | [15] | [16] | [17] | [18] | [19]
active: [5] 14.9 µM

CCC(=O)OCC=Cc1ccccc1
inactive: [1] | [2] | [3] | [4] | [5] | [6] | [7] | [8] | [9] | [10] | [11] | [12] | [13] | [14] | [15] | [16] | [17] | [18] | [19]

CC(C)(CO)CO
inactive: [1] | [3] | [4] | [5] | [6] | [7] | [8] | [9] | [10] | [11] | [12] | [13] | [14] | [15] | [16] | [17] | [18] | [19]

O=C(c1ccc(OCCN2CCCCC2)cc1)c1c(-c2ccc(O)cc2)sc2cc(O)ccc12
active: [1] 29.3 µM | [2] 19.8 µM | [3] 29.1 µM | [4] 17.9 µM | [5] 34.9 µM | [6] 38.3 µM | [7] 33.8 µM | [8] 26.7 µM | [9] 21 µM | [10] 30.8 µM | [11] 20 µM | [13] 35.9 µM | [14] 33.8 µM | [15] 28.4 µM | [16] 30.1 µM | [17] 19.4 µM | [18] 23 µM | [19] 30.7 µM

O=S(=O)(O)C(F)(F)C(F)(F)OC(F)(F)C(F)(F)F
active: [7] 30 µM and 10 µM
inactive: [1] | [3] | [4] | [5] | [6] | [8] | [9] | [10] | [11] | [12] | [13] | [14] | [15] | [16] | [17] | [18] | [19]
